Data published in PubChem BioAssay (NCI).
Where “and” joins values, the source holds several entries; their conditions need not be identical. Equal values may be shown once. Compounds without any hit were thinned out: in the full panel of roughly 83,000, 20% have a hit.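 Testing used 96-well plates and a 48-hour single-concentration exposure. Example: -40 means 40% of the starting cells died.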 Calls of active or inactive are those of the source. How the source made its calls: active means growth percent below 10; inactive means the rest.

Legend:
Experiment in all cases: NCI-60 one-dose screen, 48 h (100 = growth as untreated, 0 = no growth, -100 = all killed)
Conditions in all cases: 10 µM unless noted
NCI-H23 lung = test system: NCI-H23 lung
NCI-H226 lung = test system: NCI-H226 lung
NCI-H322M lung = test system: NCI-H322M lung
HOP-62 NSCLC = test system: HOP-62 NSCLC
NCI-H460 lung = test system: NCI-H460 lung
HOP-92 NSCLC = test system: HOP-92 NSCLC
NCI-H522 lung = test system: NCI-H522 lung
A549/ATCC NSCLC = test system: A549/ATCC NSCLC
786-0 renal = test system: 786-0 renal
COLO 205 colon = test system: COLO 205 colon
DU-145 prostate = test system: DU-145 prostate
K-562 leukemia = test system: K-562 leukemia
MALME-3M melanoma = test system: MALME-3M melanoma
MDA-MB-231 breast = test system: MDA-MB-231 breast
RXF 393 renal = test system: RXF 393 renal
SF-268 CNS = test system: SF-268 CNS
SF-295 CNS = test system: SF-295 CNS
SF-539 CNS = test system: SF-539 CNS
UACC-257 melanoma = test system: UACC-257 melanoma
M14 melanoma = test system: M14 melanoma

SMILES | growth (NCI-H23 lung) | growth (NCI-H226 lung) | growth (NCI-H322M lung) | growth (HOP-62 NSCLC) | growth (NCI-H460 lung) | growth (HOP-92 NSCLC) | growth (NCI-H522 lung) | growth (A549/ATCC NSCLC) | growth (786-0 renal) | growth (COLO 205 colon) | growth (DU-145 prostate) | growth (K-562 leukemia) | growth (MALME-3M melanoma) | growth (MDA-MB-231 breast) | growth (RXF 393 renal) | growth (SF-268 CNS) | growth (SF-295 CNS) | growth (SF-539 CNS) | growth (UACC-257 melanoma) | growth (M14 melanoma)
COc1ccc(-c2cc3cnc4ccccc4c3oc2=O)cc1 | 94.4% (inactive) | 103% (inactive) | 94.5% (inactive) | 105% (inactive) | 104% (inactive) | 73.5% (inactive) | 97.4% (inactive) | 101% (inactive) | 89% (inactive) | 103% (inactive) | 97.8% (inactive) | 28.1% (inactive) | 97% (inactive) | 88.2% (inactive) | 86.5% (inactive) | 99.7% (inactive) | 96.7% (inactive) | 102% (inactive) | 96.4% (inactive) | 106% (inactive)
O=Nc1c(O)ccc2ccccc12 | 89.7% (inactive) | 93.2% (inactive) and 97.4% (inactive) | 97.1% (inactive) | 117% (inactive) and 101% (inactive) | 96.4% (inactive) and 106% (inactive) | 66% (inactive) and 87.1% (inactive) | 41.8% (inactive) and 86.2% (inactive) | 72.2% (inactive) and 100% (inactive) | 92.1% (inactive) and 104% (inactive) | 71.1% (inactive) and 110% (inactive) | 83.9% (inactive) and 113% (inactive) | 51% (inactive) and 87.7% (inactive) | 33.3% (inactive) and 122% (inactive) | 57.4% (inactive) and 62.7% (inactive) | 80.5% (inactive) and 102% (inactive) | 49.6% (inactive) and 103% (inactive) | 91.3% (inactive) and 109% (inactive) | 94.9% (inactive) and 104% (inactive) | -51.3% (active) and 80.8% (inactive) | 49.6% (inactive) and 104% (inactive)
COCCn1cc(-c2nc(-c3cn(CCOC)c4ncccc34)cs2)c2ccccc21 | 56.2% (inactive) | 87.3% (inactive) | 59.2% (inactive) | 67.8% (inactive) | 56.6% (inactive) | 66.4% (inactive) | 53.4% (inactive) | 70.8% (inactive) | 82.9% (inactive) | 18.8% (inactive) | 97.1% (inactive) | 119% (inactive) | 88.6% (inactive) | 49% (inactive) | 76.1% (inactive) | 83.3% (inactive) | 91.4% (inactive) | 79.4% (inactive) | 88% (inactive) | 99.9% (inactive)
COc1ccc(Cl)cc1Nc1nc(C(F)(F)F)ccc1C(=O)N/N=C/c1ccc(N(C)C)cc1 | 95.4% (inactive) | 105% (inactive) | 80.8% (inactive) | 73.6% (inactive) | 143% (inactive) | 85.4% (inactive) | 105% (inactive) | 97% (inactive) | 76% (inactive) | 92.2% (inactive) | 117% (inactive) | 122% (inactive) | 92.2% (inactive) | 72.9% (inactive) | 75.6% (inactive) | 107% (inactive) | 154% (inactive) | 115% (inactive) | 110% (inactive) | 81.3% (inactive)
O=C(NCCCN1CCCCC1)c1ccc(-c2nc3ccc4[nH]ncc4c3c3c2CCCC3)cc1 | 49.3% (inactive) | 63.8% (inactive) | 51.7% (inactive) | 47.6% (inactive) | 24.9% (inactive) | 46.2% (inactive) | 42.8% (inactive) | 26.6% (inactive) | 44.3% (inactive) | 60.9% (inactive) | 51.3% (inactive) | 16.7% (inactive) | 70.8% (inactive) | 54.9% (inactive) | 28.5% (inactive) | 54.2% (inactive) | 55.3% (inactive) | 43.8% (inactive) | 97.2% (inactive) | 57.3% (inactive)
COc1cc2nc3cc([N+](=O)[O-])ccc3c(NCCNCC(C)(C)O)c2cc1OC | -34.1% (active) | -4.58% (active) | -3.78% (active) | -23% (active) | -38.7% (active) | -45.6% (active) | -40.3% (active) | -9.76% (active) | 2.27% (active) | -70.1% (active) | -8.55% (active) | 1.28% (active) | -74.4% (active) | -28.5% (active) | -47.3% (active) | -10.8% (active) | 16.4% (inactive) | -20.8% (active) | -61.8% (active) | -75.7% (active)
CC1(C)C(N)=Nc2cc(OCCCN3Cc4ccc(OCCc5cn(CC(=O)N6CCC(CCN7CCCC7)CC6)nn5)cc4C3)c(OCC3CC3)cc21 | 98.2% (inactive) | 108% (inactive) | 102% (inactive) | 95.4% (inactive) | 105% (inactive) | 81.3% (inactive) | 101% (inactive) | 100% (inactive) | 99.6% (inactive) | 108% (inactive) | 111% (inactive) | 88% (inactive) | 106% (inactive) | 112% (inactive) | 113% (inactive) | 86% (inactive) | 100% (inactive) | 97% (inactive) | 112% (inactive) | 108% (inactive)
